PubChem BioAssay AID1845224 (National Center for Advancing Translational Sciences (NCATS), 2023)
Records with an inconclusive call do not appear. Calls of active or inactive are those of the source. Calls follow the shape of the dose curve; as a rule, active = well fitted curve in the direction sought with a large enough effect; inconclusive = small, poorly fitted or top-dose-only effect, or another doubt; inactive = no such curve, though single readings can be large or run the other way.

These compounds were tested on NanoLuc luciferase (engineered Oplophorus gracilirostris luciferase) (assay: Confirmatory Nanoluciferase (NLuc) qHTS assay for identification of artifact compounds.). Details: secreted NLuc in S16 cell medium, luminescence, 5 min; series mostly up to 39 µM; activity change, negative = inhibition: at the top concentration.
Summary of the method: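 Conditioned medium from NLuc-expressing S16 cells (diluted 1:55) as enzyme source; compounds 15 min at room temperature, then Nano-Glo substrate for 5 min. Luminescence normalized to no-enzyme and DMSO controls, fitted to 4-parameter Hill equation.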
Also: % of control where 0% means no effect.

Activity change, negative = inhibition, inactive:
C=C[C@@]1(C)CC(=O)[C@]2(O)[C@@]3(C)[C@@H](O)CCC(C)(C)[C@@H]3[C@H](OC(=O)CCN(C)C)[C@H](OC(C)=O)[C@@]2(C)O1 -11.8% [at 78.4 µM]
Oc1ccc(CCc2c(F)cccc2F)c2cccnc12 -11.6%
COc1ccc(C2Nc3ccccc3C(=O)N2CC(C)(C)C)cc1COc1ccc(NC(C)=O)cc1 (stereo not given) -8.01%
COc1ccc(NC(=O)Cn2c(=O)n(CCc3ccccc3)c(=O)c3c4c(sc32)CCCC4)cc1 -3.22%
O=C(Nc1ccccn1)c1sc2ccc([N+](=O)[O-])cc2c1Cl -4.05%
OC[C@H]1O[C@@H](O[C@@H]2OC=C[C@H]3[C@H](O)[C@@H]4O[C@]4(CO)[C@@H]23)[C@H](O)[C@@H](O)[C@@H]1O 3.73%
CCOC(=O)c1c(C)[nH]c(CCC(=O)NCCCN2CCN(c3ccc(F)cc3)CC2)c1C -5.53%
CN(C)c1ccc(CNC(=O)c2ccc3c(c2)N(C)C(=O)C2CCCCN32)cc1 (stereo not given) -7.38%
CC(=O)N1CCC(N(Cc2ccco2)C(=O)Nc2ccc(C)c(Cl)c2)CC1 -15.5%
O=C(OCc1ccccc1)c1ccccc1O 0.921%
CCOc1ccccc1-n1nnc(-c2nc(-c3ccccc3)no2)c1N -7.29%
COc1cc(O)c2c(c1)O[C@H](c1ccccc1)CC2=O -5.83%
CN(C)C=O 7.7%
CCOc1ccccc1NC(=O)Cn1c(=O)n(CCCC(=O)NCc2ccc(C)cc2)c(=O)c2ccccc21 -7.35%
COc1ccc(CC(N)C(=O)N[C@H]2[C@@H](O)[C@H](n3cnc4c(N(C)C)ncnc43)O[C@@H]2CO)cc1 (stereo not given in full) -0.358%
